Results as given in ChEMBL document CHEMBL1201862, “PubChem BioAssay data set” (2004).
Hit rate of the full screen: of about 400,000 compounds, about 2,100 (0.53%) were called active. Not shown: some 14% with an inconclusive outcome. No rule for the calls is given here. For the sample, actives were picked, then their nearest neighbours and some compounds at random.

biological target: Ataxin-2 (Homo sapiens) (UniProt Q99700); assay: qHTS for Inhibitors of ATXN expression.; assay type: functional
Sequence (Q99700 whole entry): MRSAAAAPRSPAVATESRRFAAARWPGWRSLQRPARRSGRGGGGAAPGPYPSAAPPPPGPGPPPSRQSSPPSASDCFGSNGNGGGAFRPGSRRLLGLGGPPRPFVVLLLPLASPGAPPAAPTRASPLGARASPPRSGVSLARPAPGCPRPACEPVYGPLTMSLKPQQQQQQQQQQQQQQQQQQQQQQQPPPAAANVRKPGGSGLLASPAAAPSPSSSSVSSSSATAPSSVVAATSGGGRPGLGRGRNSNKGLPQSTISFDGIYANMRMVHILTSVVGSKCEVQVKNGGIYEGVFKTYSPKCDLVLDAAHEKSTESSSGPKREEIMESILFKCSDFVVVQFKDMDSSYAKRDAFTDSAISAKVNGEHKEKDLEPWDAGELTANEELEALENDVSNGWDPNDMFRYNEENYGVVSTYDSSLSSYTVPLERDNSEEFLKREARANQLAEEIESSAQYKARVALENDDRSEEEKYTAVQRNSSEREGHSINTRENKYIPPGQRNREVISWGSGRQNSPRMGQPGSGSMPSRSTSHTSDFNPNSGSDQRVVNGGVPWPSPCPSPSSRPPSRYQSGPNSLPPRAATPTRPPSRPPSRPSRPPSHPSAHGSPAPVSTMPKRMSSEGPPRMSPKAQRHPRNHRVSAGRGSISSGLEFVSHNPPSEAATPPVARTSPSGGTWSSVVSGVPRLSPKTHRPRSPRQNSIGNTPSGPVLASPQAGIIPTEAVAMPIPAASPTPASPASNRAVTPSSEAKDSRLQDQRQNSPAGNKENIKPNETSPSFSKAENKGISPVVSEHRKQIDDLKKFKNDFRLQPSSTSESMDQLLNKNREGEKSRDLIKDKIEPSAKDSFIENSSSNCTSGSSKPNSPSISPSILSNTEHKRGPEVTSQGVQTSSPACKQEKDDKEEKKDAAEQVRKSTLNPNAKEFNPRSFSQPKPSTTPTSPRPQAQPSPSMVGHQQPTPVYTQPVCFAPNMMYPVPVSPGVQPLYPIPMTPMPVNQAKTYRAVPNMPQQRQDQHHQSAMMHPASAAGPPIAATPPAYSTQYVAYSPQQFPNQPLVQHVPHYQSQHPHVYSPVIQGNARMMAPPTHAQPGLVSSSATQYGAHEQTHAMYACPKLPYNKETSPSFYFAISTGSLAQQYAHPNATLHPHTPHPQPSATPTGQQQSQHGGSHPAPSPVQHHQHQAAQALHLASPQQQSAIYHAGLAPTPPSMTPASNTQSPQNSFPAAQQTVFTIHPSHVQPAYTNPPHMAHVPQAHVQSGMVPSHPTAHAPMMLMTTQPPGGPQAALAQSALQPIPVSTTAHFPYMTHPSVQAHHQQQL

| Structure (SMILES) | Potency |
| --- | --- |
| Cc1c(O)ccc2c(CN3CCOCC3)cc(=O)oc12 | inactive |
| COc1ccc2c(Cl)c(C(=O)NN3CCN(C)CC3)sc2c1 | inactive |
| CCCCC[C@H](C)N1C[C@H](COCc2ccccc2)Oc2cc(N3CCC[C@H]3CO)ccc2S1(=O)=O | 28.2 µM (active) |
| CN1CCC(NCCC(c2ccc(F)cc2)c2ccc(Cl)cc2)CC1 (stereo not drawn) | 25.1 µM (active) |
| O=[N+]([O-])c1cc(S(=O)(=O)N2CCCCCC2)ccc1Cl | 42.3 µM (active) |
| O=C(NCc1ccc2c(c1)OCO2)c1cccnc1Cl | inactive |
| CS(=O)(=O)c1ncc(Cl)c(C(=O)N(Cc2ccc(Cl)cc2)Cc2ccco2)n1 | 6.31 µM (active) |
| N=C(N)N/N=C(\c1ccc(F)cc1)c1ccc(C(F)(F)F)cc1 | 5.97 µM (active) |
| c1ccc(C2=NN(c3ccccc3)C(c3ccco3)C2)cc1 (stereo not drawn) | inactive |
| CC(=O)Oc1ccc2ccc(=O)oc2c1 | inactive |
| Cc1ccc(S(=O)(=O)CCC(=O)OCC(=O)NC(C)c2ccccc2)cc1 (stereo not drawn) | inactive |
| O=C(Cc1c(F)cccc1Cl)N(Cc1ccccc1)c1ccccn1 | inactive |
| C=CCN1C=C/C(=C\C=C(C#N)C#N)c2ccccc21 | 6.7 µM (active) |
| N#Cc1cc2c(=O)n3ccccc3nc2n(-c2ccc(Cl)cc2)c1=O | inactive |
| Cc1ccccc1NC(=O)c1nc(S(C)(=O)=O)ncc1Cl | inactive |
| CCn1cc(C2C3=C(O)CCCC3=NC(C)=C2C(=O)Nc2ccc(Br)cn2)c(C)n1 (stereo not drawn) | inactive |
| COc1cccc(C2Oc3ccccc3C3CC(c4cccs4)=NN32)c1 (stereo not drawn) | inactive |
| O=C(Nc1ccc(-c2csc(Nc3cccc(C(F)(F)F)c3)n2)cc1)c1cccc(C(F)(F)F)c1 | 20 µM (active) |
| COc1ccc(CNc2nc3ccccc3n2C(C)C)c(O)c1 | inactive |
| CCOC(=O)c1cc2c(=O)n3ccccc3nc2n(C(C)C)/c1=N/C(=O)C(C)(C)Oc1ccc(Cl)cc1 | inactive |
| N=c1c(C(=O)NCC2CCCO2)cc2c(=O)n3ccccc3nc2n1Cc1ccc(Cl)cc1 (stereo not drawn) | inactive |
| COc1c(C)cc(Br)cc1C(=O)Nc1ccccc1N1CCN(C(=O)c2ccccc2)CC1 | inactive |
| CCOC(=O)c1c(NC(=O)CCl)sc(CN(C)C)c1-c1ccccc1 | 37.7 µM (active) |
| CCN(CC)C(=O)CSC(Nc1cccc(F)c1)=C(C#N)C#N | inactive |
| CCOc1ccccc1NC(=O)COC(=O)C(Cc1ccccc1)NC(=O)c1ccco1 (stereo not drawn) | inactive |
| O=C1C(Nc2ccccc2)=C/C(=N/S(=O)(=O)c2cccs2)c2ccccc21 | 8.91 µM (active) |

| Structure (SMILES) | Potency |
| --- | --- |
| COc1ccc(/N=c2\oc3ccc(OC)cc3cc2-c2nc3ccccc3[nH]2)cc1 | 31.6 µM (active) |
| O=C(CCN1C(=O)/C(=C\c2ccc(F)cc2)SC1=S)Nc1ccccc1 | inactive |
| CC1Nc2ccccc2C(=O)N1NS(C)(=O)=O (stereo not drawn) | inactive |
| CCN(Cc1ccc(OC)c(F)c1)C(=O)/C=C/c1ccc(S(=O)(=O)N2CCOCC2)cc1 | inactive |
| Fc1ccc(-n2c(S)nnc2-c2ccc3ccccc3n2)cc1Cl | inactive |
| Cc1ccc2nc3c(cc(C(=O)NCC4CCCO4)c(=N)n3C3CCCC3)c(=O)n2c1 (stereo not drawn) | inactive |
| COCCCn1c(C(=O)N2CCOCC2)cc2c(=O)n3ccccc3nc21 | inactive |
| Cc1c(CC(=O)N2CCN(C(=O)C3COc4ccccc4O3)CC2)c(=O)oc2cc(O)cc(O)c12 (stereo not drawn) | inactive |
| CCOc1ccc(C2c3c(-c4ccc(C)cc4)n[nH]c3C(=O)N2c2ccc(Cl)cc2)cc1 (stereo not drawn) | 39.8 µM (active) |
| O=C(O)CN1C(=O)/C(=C\c2cccc(OCc3ccc(Cl)cc3)c2)SC1=S | inactive |
| Cc1ccc(C)c(OCC(O)CN2CCC(CN3C(=O)c4cccc5cccc(c45)C3=O)CC2)c1 (stereo not drawn) | 39.8 µM (active) |
| CCCc1nn(C)c(C(=O)Nc2ccc(Cl)cc2)c1Cl | inactive |
| O=C(Nc1cccc(-c2nc3ncccc3o2)c1)c1sc2ccccc2c1Cl | 17.8 µM (active) |
| O=C(Nc1ccc(F)cc1)c1sc2cc(C(F)(F)F)cnc2c1-c1cccs1 | inactive |
| CC(=O)c1sc(-c2ccccc2)cc1NS(=O)(=O)c1ccccc1 | inactive |
| CCCNC(=O)c1cnn2c(C(F)F)cc(-c3ccccc3)nc12 | inactive |
| CN(C)Cc1csc(NC(=O)Nc2ccccc2Oc2ccccc2)n1 | 25.1 µM (active) |
| N#Cc1c(N)n(-c2cccc(Cl)c2)c2nc3ccccc3nc12 | inactive |
| CCc1ccc(NC(=O)CCNS(=O)(=O)c2cccs2)cc1 | inactive |
| O=C(c1cc(Br)c(Br)s1)N1CCc2ccccc2C1 | inactive |
| O=C(c1cn(-c2ccccc2)nc1-c1cccnc1)N1CCN(S(=O)(=O)c2ccccc2F)CC1 | inactive |
| Nc1cc2c(cc1O)CCCC2 | inactive |
| Nc1c(Cl)c(Cl)nc(C(=O)OCC(=O)NCc2ccccc2)c1Cl | inactive |
| CCOc1ccc(CNCc2c(C(=O)O)n(Cc3ccc(C)cc3)c3cc(C)ccc23)cc1 | 25.1 µM (active) |
| COc1cccc2cc(C(=O)C3=C(O)C(=O)N(CCN(C)C)C3c3ccc(Cl)cc3)oc12 (stereo not drawn) | inactive |
| COc1ccc2cc3cc(C(=O)Nc4ccc5c(c4)OCCO5)oc3nc2c1 | 28.2 µM (active) |

| Structure (SMILES) | Potency |
| --- | --- |
| O=C(O)c1ccccc1Cc1nc(O)c2ccc(Cl)cc2n1 | inactive |
| CCCCN(CC)C(=O)c1nn(-c2ccc(OC)cc2)c(=O)c2c1c1ccccc1n2C | 20 µM (active) |
| Cc1cccc(NC(=O)c2cc(Cl)nc3ccccc23)n1 | inactive |
| CN(C)CC1CCC/C(=C\c2ccc(OC(=O)/C=C/c3ccccc3)cc2)C1=O (stereo not drawn) | 35.5 µM (active) |
| CC(C)c1ccc2[nH]c(O)c(N=NC(=O)c3cccc(S(=O)(=O)Nc4cccc(Cl)c4)c3)c2c1 | 1.41 µM (active) |
| CC(=O)Nc1ccc(/C(C)=N/Nc2nc(N3CCOCC3)nc(N3CCOCC3)n2)cc1 | inactive |
| N=C1SC(c2ccccc2)C(=O)N1c1ncc(Cc2ccccc2Cl)s1 (stereo not drawn) | 12.6 µM (active) |
| C=CCn1c(N)c(C(=O)OC(C)(C)C)c2nc3ccccc3nc21 | inactive |
| COc1ccc2nc(NCCCNC(=O)c3cc(OC)c(OC)c(OC)c3)c(C#N)cc2c1 | inactive |
| CCN1C(c2ccccc2)=C(c2ccccc2)S/C1=C\C=C1/SC(=S)N(C)C1=O | 22.4 µM (active) |
| CCc1nnc(NC(=O)CSc2nc3c(cc2C#N)CCC3)s1 | inactive |
| O=C(NCCOc1ccccc1Cl)C(=O)c1c[nH]c2ccccc12 | inactive |
| CCN(CC)c1nc2ccccc2nc1C(C#N)C(=O)NCCc1ccccc1 (stereo not drawn) | inactive |
| O=C(Nc1nnc(-c2ccccc2)o1)c1ccc(Cl)cc1 | 39.8 µM (active) |
| CC1(C)C2CC=C(/C=N/NC(=S)NCCc3ccccc3)C1C2 (stereo not drawn) | inactive |
| Cc1ccc(S(=O)(=O)Nc2ccccc2/C=N/c2nc3ccccc3n2C)cc1 | inactive |
| NC(=O)CC(NC(=O)c1ccc(Br)cc1)c1ccc(NC2CCCCCCC2)c([N+](=O)[O-])c1 (stereo not drawn) | 31.6 µM (active) |
| CCOc1ccc(C(=O)c2oc3ccccc3c2NC(=O)c2cc(-c3ccccc3)on2)cc1 | inactive |
| CC(=O)N1CCc2c(sc3nc(SCC(C)C)n(-c4ccc(C)c(Cl)c4)c(=O)c23)C1 | 25.1 µM (active) |
| Cc1c(-c2cccc(NC(=O)c3ccco3)c2)nc2ncccn12 | inactive |
| CC(C(=O)N1CCCCCC1)c1ccc([N+](=O)[O-])cc1 (stereo not drawn) | inactive |
| OCCC1CN(C2CCN(c3ccccc3F)CC2)CCN1Cc1ccccc1 (stereo not drawn) | inactive |
| CN(C)CCCN(C(=O)c1ccco1)c1nc2ccc(Cl)cc2s1 | 39.8 µM (active) |
| CCc1ccc(N(C(=O)c2snc(C(N)=O)c2N)C(C(=O)NC2CCCC2)c2ccncc2)cc1 (stereo not drawn) | inactive |
| COc1cc2nc(N3CCN(c4cc(C)ccc4C)CC3)nc(N)c2cc1OC | 39.8 µM (active) |
| C=CCNC(=O)c1ccccc1NC(=O)Cc1ccccc1[N+](=O)[O-] | inactive |

| Structure (SMILES) | Potency |
| --- | --- |
| O=C(/C=C/Sc1ccccc1)c1ccccc1 | 15.8 µM (active) |
| COc1ccc(S(=O)(=O)N2CCCC(C(=O)NCCCn3ccnc3)C2)cc1OC (stereo not drawn) | inactive |
| Cc1nn2c(nc(N3CCCCC3)c3ccccc32)c1C=O | inactive |
| CCCNC(=O)c1c(N)n(-c2cccc(OC)c2)c2nc3ccccc3nc12 | inactive |
| O=S(=O)(O)c1cc(O)c(N=Nc2ccc(O)cc2O)c2ccccc12 | 22.4 µM (active) |
| COc1ccc(NS(=O)(=O)c2cccc(C(=O)NN=C(C)c3ccco3)c2)cc1 | inactive |
| CCOC(=O)C1CCN(C(c2ccc(OC)c(OC)c2)c2sc3nc(C)nn3c2O)CC1 (stereo not drawn) | inactive |
| COCc1c(C(=O)N2CCC(N3CCCCC3)CC2)cnn1-c1ncc(C)c(-c2cccs2)n1 | inactive |
| COc1ccccc1NCC(=O)N/N=C/c1sccc1C | inactive |
| COc1cc(/C=C2/NC(=O)N(Cc3ccccc3F)C2=O)ccc1O | inactive |
| O=C(c1ccccc1)c1ccsc1C(=O)c1ccccc1 | inactive |
| COc1ccccc1CCC(=O)NNC(=O)Cn1nc(C)cc1C | inactive |
| CCCc1cc(=O)oc2c3c(ccc12)OCN(Cc1ccccc1OC)C3 | inactive |
| N=c1c(C(=O)NCC2CCCO2)cc2c(=O)n3ccccc3nc2n1Cc1ccccc1 (stereo not drawn) | inactive |
| N#CC1=C(N)Oc2cc(N)ccc2C1c1ccccc1Cl (stereo not drawn) | inactive |
| Cc1cc(/C=C(/C#N)c2nc3ccccc3[nH]2)c(C)n1-c1ccccc1C(=O)O | inactive |
| CCCCC(=O)N/N=C/c1ccc(-c2ccc([N+](=O)[O-])cc2)o1 | inactive |
| CC1=C(C(=O)Nc2ccc(Cl)cc2)C(c2ccc(C(F)(F)F)cc2)n2nnnc2N1 (stereo not drawn) | 28.2 µM (active) |
| CC(=O)Nc1sc(C)c(C)c1C(=O)OCC(=O)NCc1ccc(Cl)cc1 | inactive |
| CCOc1ccccc1NC(=O)C1CCC(CNc2c(N3CCCCC3)c(=O)c2=O)CC1 (stereo not drawn) | inactive |
| CN(C)c1ccc(/C=N/NC(=O)c2nnn(-c3nonc3N)c2COc2ccc(F)cc2)cc1 | inactive |
| COc1ccc(/C=N/n2c(S)nnc2COc2ccccc2)cc1OC | inactive |
| O=S(=O)(c1ccc(N2CCC(c3ccc(Cl)cc3)=N2)cc1)N(CCO)CCO | inactive |
| Cc1ccc2nc(N3CCC(C(=O)O)CC3)nc(-c3ccccc3)c2c1 | inactive |
| N#CCCN(C(=O)CCl)c1cccc(Cl)c1 | 8.91 µM (active) |
